Test results as given in PubChem BioAssay.

How the values were obtained:
[1] = NFkB reporter suppression in cystic fibrosis bronchial cells – cell-based, uHTS hits, panel, cytotoxicity readout, dose response (AID 624344); conditions: CF bronchial epithelial cells, PAF-induced NFkB reporter inhibition, with PAF, run 1; at 79 µM (top of the series) unless noted
[2] = as above; conditions: CF bronchial epithelial cells, PAF-induced NFkB reporter inhibition, with PAF, run 2; at 79 µM (top of the series) unless noted

Row | SMILES | inhibition [1] | inhibition [2]
1 | CC1CCN(CC(CS(=O)(=O)c2ccc([N+](=O)[O-])cc2)N2CCC(C)CC2)CC1 (stereo not drawn) | 101% | 104%
2 | Nc1ncnc(N2CCc3ccccc32)c1[N+](=O)[O-] | 115% | 103%
3 | Cc1ccc(C(=O)c2cc([N+](=O)[O-])ccc2N2CCCCC2)c(C)c1 | 79.4% | 54.3%
4 | CN(c1cccc(Cl)c1)S(=O)(=O)c1cccc(C(=O)Nc2nc3ccccc3[nH]2)c1 | 102% | 99.5%
5 | CCOc1cc2c(cc1O)C(=NO)CC1C2CCC2(C)C(O)CCC12 (stereo not drawn) | 103% | 112%
6 | COc1cc(NC(=O)c2cc3ccccc3cc2OC)ccc1NC(=O)c1cccs1 | 98.1% | 107%
7 | O=C1NCCc2c1[nH]c1c(Cl)ccc(Cl)c21 | 101% | 113%
8 | COc1ccc(OC)c(Nc2ncnc3ccc(Br)cc23)c1 | 98.3% | 97.5%
9 | C[C@@H]1CN([C@H](C)CO)C(=O)c2cc(NC(=O)Nc3ccc(C(F)(F)F)cc3)ccc2O[C@H]1CN(C)S(=O)(=O)c1ccc(Cl)cc1 | 86.7% | 92.7%
10 | CC(=O)OCCCNc1cc(Sc2ccc(Cl)cc2)c2nonc2c1[N+](=O)[O-] | 100% | 113%
11 | COc1ccc(COC(=O)C2=C(C)NC(=O)NC2c2ccc(F)cc2)cc1 (stereo not drawn) | 90.1% | 105%
12 | O=[N+]([O-])C1C(c2ccccc2)C12c1ccccc1-c1ccccc12 (stereo not drawn) | 99.1% | 106%
13 | O=C(CCS(=O)(=O)c1ccccc1)N(CCCN1CCOCC1)c1nc2c(F)cccc2s1 | 97.5% | 95.9%
14 | Brc1cccc(CSc2nnc(-c3ccncc3)o2)c1 | 105% | 99%
15 | COc1ccc(/C=N/NC(=O)c2[nH]c3ccc(Br)cc3c2-c2ccccc2)cc1 | 88.4% | 71.3%
16 | COc1cccc(-c2ccc3ncnc(NCc4cccs4)c3c2)c1 | 117% | 99.9%
17 | CCN(CC)CCNC(=O)c1ccc(NC(=O)C2CCN(c3ncnc4sc(C)c(C)c34)CC2)cc1 | 112% | 103%
18 | CCOc1cc2c(cc1O)C(=NOC)CC1C2CCC2(C)C(O)CCC12 (stereo not drawn) | 74% | 94.3%
19 | Cc1c(NC(=O)c2cc(-c3cccs3)nc3ccccc23)c(=O)n(-c2ccccc2)n1C | 112% | 103%
20 | CCOC(=O)c1ccc(-n2[nH]c(-c3ccccc3)cc2=O)cc1 | 113% | 93.3%
21 | O=C1N(c2ccccc2C(F)(F)F)O[C@@]1(c1ccccc1)C1CCCCC1 | 99.3% | 105%

Row | SMILES | inhibition [1] | inhibition [2]
22 | COc1ccc(/C=N/Nc2nc(-c3cccnc3)nc3ccccc23)cc1OC | 108% | 96.6%
23 | CC(C)C[C@@H](CN1CCCC1CN1C(=S)NC[C@@H]1Cc1ccc(O)cc1)N1C[C@H](Cc2ccc(O)cc2)N(CC2CCCCC2)C1=S (stereo partly drawn) | 102% | 107%
24 | Cc1ccc(-c2onc3ccc(C(=O)/C=C/N(C)C)cc23)cc1 | 101% | 113%
25 | C[C@@H]1CN([C@H](C)CO)C(=O)c2cc(NC(=O)Nc3ccc(C(F)(F)F)cc3)ccc2O[C@H]1CN(C)S(=O)(=O)c1ccccc1 | 92% | 110%
26 | COc1cc(-c2cnc3c(NC=O)cc(-c4ccc(C)cc4)cn23)cc(OC)c1OC | 70.3% | 70.5%
27 | CC(=O)NC(CC(C)C)C(=O)NC(Cc1ccccc1)C(=O)CCl (stereo not drawn) | 97.3% | 104%
28 | COc1ccc(Nc2nc(-c3cccs3)nc3ccccc23)cc1S(=O)(=O)N1CCOCC1 | 104% | 102%
29 | Cn1c(Sc2ccc(Cl)cc2)c(C=O)c2ccccc21 | 119% | 107%
30 | CC(=O)OC1CCC2(C)C(CCC3C4CC=C(C(C)=O)C4(C)OC(=O)CC32)C1 (stereo not drawn) | 99.2% | 104%
31 | O=C(NC1CCCC(C(F)(F)F)C1)c1ccc([N+](=O)[O-])o1 (stereo not drawn) | 97.5% | 103%
32 | O=C(c1[nH]c(C(F)(F)F)nc1-c1ccccc1)N1CCN(c2c(Cl)cncc2Cl)CC1 | 103% | 96.2%
33 | Oc1ccc(Cl)cc1Cc1cc(Cl)ccc1O | 103% | 107%
34 | COc1ccc(-c2nc(NC(=O)c3ccc(OCC(=O)Nc4ccc(F)cc4)c(OC)c3)sc2C)cc1 | 91.7% | 96.2%
35 | COc1ccc2cc3c(N)nn(C(=O)Cc4ccccc4OC)c3nc2c1 | 106% | 100%
36 | CCOc1ccccc1NC(=S)Nc1ccc2cn[nH]c2c1 | 104% | 114%
37 | Cc1ccc(S(=O)(=O)CC(CN2CCCCC2)N2CCCCC2)cc1 (stereo not drawn) | 102% | 109%
38 | CN(c1ncnc(N)c1[N+](=O)[O-])C1CCS(=O)(=O)C1 (stereo not drawn) | 96.8% | 104%
39 | C[C@@H](NC(=O)c1coc(=O)c(Br)c1)c1ccccc1 | 77.6% | 99.8% [at 19.8 µM]
40 | COc1ccc(-c2cc(NC=O)c3ncc(-c4cc(OC)c(OC)c(OC)c4)n3c2)cc1 | 50.1% | 53.5%
41 | Cc1ccccc1C(=O)N1CCN(c2ccc(NC(=O)CSc3ccc(Cl)cc3)cc2)CC1 | 77.6% | 71.9%
42 | CC(C)(C)OC(=O)NCC(=O)Oc1cc2oc(=O)cc(-c3ccccc3)c2cc1Cl | 117% | 104%

Row | SMILES | inhibition [1] | inhibition [2]
43 | CN(CCC#N)C(=O)COC(=O)c1ccccc1C(=O)c1ccc(Cl)c([N+](=O)[O-])c1 | 96.7% | 105%
44 | COCCCN=C1NN=C(c2cc(C)n(Cc3ccccc3Cl)c2C)CS1 | 88.6% | 106%
45 | NC(N)=NN=C(c1ccc(F)cc1)c1ccc(C(F)(F)F)cc1 | 108% | 117%
46 | O=C(Nc1ccc(OCC(=O)N2CCOCC2)cc1)c1cncc(Br)c1 | 90.4% | 98.9%
47 | Cc1ccc(C(=O)c2cncc(Br)c2)cc1 | 86.5% | 93.4%
48 | CC1Cc2ccccc2N1c1ncnc2nc[nH]c12 (stereo not drawn) | 114% | 106%
49 | O=C(NCCN1CCN(c2ccccc2)CC1)c1cccc(Br)c1 | 113% | 73.9%
50 | CC(=O)Nc1ccc(S(=O)(=O)N2c3ccccc3C(C)=CC2(C)C)cc1 | 93.9% | 56.4%
51 | COc1ccc(-c2ccccc2[C@H]2[C@@H]3C=CC[C@@H](C)[C@@H]3C(=O)N2Cc2ccccc2)cc1 | 102% | 108%
52 | CCOC(=O)Cc1nnc2c(Nc3ccc(Cl)cc3)nc3nonc3n12 | 110% | 101%
53 | COc1ccccc1/C=C/C(=O)c1c2c(c(C)[nH]c1=O)CCCC2 | 110% | 96%
54 | Cc1ccc(CNc2ncnc3ccc(-c4ccoc4C)cc23)o1 | 103% | 89.6%
55 | O=Nc1c(O)n(Cc2c(Cl)cccc2Cl)c2ccccc12 | 103% | 115%
56 | Cc1nn(-c2ccccn2)c2c1-c1nc(N)ncc1CC2 | 98.6% | 102%
57 | CS(=O)(=O)c1ccc2nc(NC(=O)Nc3cccc(Cl)c3)sc2c1 | 79.3% | 83.9%
58 | CN(C)c1ccc(-c2nn3c(-c4ccccc4Cl)nnc3s2)cc1 | 102% | 65.9%
59 | CCCCNc1c(-c2cccc(-c3ccc(OC)cc3)c2)nc2ccc(C)cn12 | 98.7% | 107%
60 | CCOC(=O)COc1ccc2ccccc2c1/C=C/[N+](=O)[O-] | 100% | 97.5%
61 | Cc1ccc(-c2c(C#N)c(N)n3c(nc4ccccc43)c2C#N)cc1 | 109% [at 39.5 µM] | 50.7%
62 | CCCC1/C(=N/O)CC(c2ccccc2)NC1c1ccccc1 (stereo not drawn) | 106% | 98.7%
63 | COC(=O)C1=C(C(=O)OC)[C@@H]2N(Cc3ccccc3)c3ccccc3[C@@]23C[C@@H](C(=O)OC)N(C(=O)c2ccc(Br)cc2)C3=N1 | 101% | 110%

Row | SMILES | inhibition [1] | inhibition [2]
64 | C=C(c1ccc2nc(NC(=O)OC)[nH]c2c1)c1cccs1 | 101% | 110%
65 | COc1ccccc1Cn1c(=O)c2ccccc2n2c(Sc3ncnc4sccc34)nnc12 | 101% | 113%
66 | Cc1ncc(CO)c2c1Oc1nc(-c3ccccc3F)nc(SCC(=O)N(C)c3ccccc3)c1C2 | 105% | 102%
67 | Clc1ccc(CSc2nnc(-c3ccncc3)o2)cc1 | 102% | 83.7%
68 | O=C(Nc1ccc2c(c1)OCCO2)c1cc(-c2ccccn2)nc2ccc(Br)cc12 | 6.4% | 68.9%
69 | CNC(=O)COC(=O)c1ccccc1C(=O)c1ccc(Cl)c([N+](=O)[O-])c1 | 103% | 102%
70 | O=C(Nc1ccccc1)Nc1ncc([N+](=O)[O-])s1 | 108% | 96.7%
71 | COc1ccc(-c2cnc3c(NC=O)cc(-c4ccc(C(=O)N5CCOCC5)cc4)cn23)cc1OC | 106% | 99%
72 | CC(=O)OCCN1c2ccccc2Sc2cnccc21 | 105% | 109%
73 | CCOC(=O)c1c(C)[nH]c(C(=O)N/N=C/c2ccc(Br)cc2)c1C | 89.5% | 83.1%
74 | CC1=C(/C=C/C(C)=C/C=C/C(C)=C\C(=O)O)C(C)(C)CCC1 | 100% | 71.7%
75 | Oc1ccc(Nc2ncnc3scc(-c4ccccc4)c23)cc1 | 56% | 41%
76 | Cc1cc2cc(CCNC(=O)C(=O)c3c[nH]c4ccccc34)c(=O)[nH]c2cc1C | 94.2% | 95.5%
77 | O=C(CN1C(=O)CCC1=O)Nc1nc(-c2nc3ccccc3s2)cs1 | 84.7% | 85.9%
78 | COc1ccc2c(c1)c(C(C)=O)c(C)n2-c1ccc(C(C)=O)cc1 | 89.8% | 101%
79 | Cc1c(C(=O)OCC(C)C)[nH]c2c1C(=O)CC(c1ccco1)C2 (stereo not drawn) | 97.4% | 61.5%
80 | ON=C1c2ccccc2-c2ccccc21 | 95.8% | 106%
81 | Cc1ccc2c(c1)C(=O)C(=O)N2Cc1ccc(Br)cc1 | 106% | 113%
82 | Cc1nc(N2CCC(C(N)=O)CC2)c2c(-c3cccs3)csc2n1 | 97.5% | 93.8%
83 | CCOC(=O)c1ccc(NC(=O)Nc2nncs2)cc1 | 83.2% | 111%
84 | CCCCN(c1ccccc1)c1ncnc(N)c1[N+](=O)[O-] | 97.4% | 101%
